# Measured values: PubChem BioAssay AID588778 (Southern Research Institute, 2011)
# In all, about 10,000 compounds went through this assay and fewer than 10 were called active. No rule for the calls is given here. These entries were drawn from the full list.
# Assay: Vibrio cholerae motility inhibitors, OD read-out (AID 588778)
# Conditions: stronger effect = higher value
# [1] = measured here: bacterial viability at 10 ug/mL
Structure (SMILES),inhibition (concentration not given here),inhibition [1] [%]
O=C(NCCSCc1ccco1)Nc1ccccc1,22.3% (inactive),0.29
O=C(CSCc1ccc([N+](=O)[O-])cc1)N1CCN(c2cccc(Cl)c2)CC1,-5.85% (inactive),-3.47
Cc1cc2[nH]c(=S)n(Cc3ccccc3Cl)c2cc1C,-26.6% (inactive),-12.9
O=C(NC(=O)C(Cl)(Cl)Cl)NC1CCCC1,-16.4% (inactive),3.96
O=C(NC(=S)Nc1ccccc1C(=O)NC1CCCCC1)c1ccco1,3.43% (inactive),7.92
CCn1ccc(C(=O)Nc2ccc(C(F)(F)F)cc2Cl)n1,-7.69% (inactive),-1.52
Cc1cc(N2C(=O)CC(Cc3ccc(Cl)cc3)C2=O)no1 (stereo unspecified),1.86% (inactive),-6.9
O=C(CC(NC(=S)Nc1ccccc1)c1ccccc1)c1ccccc1 (stereo unspecified),15.4% (inactive),5.66
CC(C)C(C(=O)O)c1ccc([N+](=O)[O-])cc1 (stereo unspecified),6.16% (inactive),-2.35
COc1ccc([N+](=O)[O-])cc1CSc1ccccn1,-1.69% (inactive),-0.75
CC(C)CNC(=S)NNC(=O)CC(C)O (stereo unspecified),52.6% (inactive),22.3
CSCCC(C(=O)O)n1c(-c2ccc3ccccc3n2)n[nH]c1=S (stereo unspecified),-9.7% (inactive),-4.1
Cc1ccc(C(C)C)c(OCCSc2nc3ccccc3n2CC(O)CO)c1 (stereo unspecified),6.25% (inactive),-5.04
O=C(O)CCn1c2ccccc2c2ccccc21,15.5% (inactive),-1.8
COc1ccc(NC(=O)c2cc(S(=O)(=O)N3CCOCC3)c(Cl)cc2Cl)c([N+](=O)[O-])c1,-16.3% (inactive),-8.39
O=C(NCc1ccc(Cl)c(Cl)c1)c1ccc(Br)o1,20.3% (inactive),4.03
COc1ccc2cnn(-c3ccccc3)c(=O)c2c1OC,12% (inactive),4.55
CCOc1cc(C(=S)N2CC(C)OC(C)C2)cc(I)c1OCC(=O)N1CCCC1 (stereo unspecified),11% (inactive),5.69
CC(C)(O)C#Cc1ccc(C(=O)NC2CCCCC2)cc1,12.9% (inactive),20.2
Cc1cc(=O)[nH]c2c1cnn2Cc1ccccc1,49.6% (inactive),17.8

Structure (SMILES),inhibition (concentration not given here),inhibition [1] [%]
Cc1c(NC(=O)C2CC(c3c(F)cccc3Cl)=NO2)c(=O)n(-c2ccccc2)n1C (stereo unspecified),0.12% (inactive),-4.39
CC1(C(=O)NN2CCOCC2)CC1(Cl)Cl (stereo unspecified),1.9% (inactive),-3.31
CC(=O)c1cccc(NC(=O)C2CC(=O)N(Cc3ccccc3)C2)c1 (stereo unspecified),-14% (inactive),-3.46
C#CCOc1c(Br)cc(/C=C/[N+](=O)[O-])cc1OC,33.7% (inactive),7.02
COc1ccc(C(=O)NCc2ccoc2C(=O)O)cc1,16.5% (inactive),8.04
O=C(Cn1cnc2ccccc2c1=O)c1ccc(Br)cc1,-17.8% (inactive),-8.61
Cc1cc(C)n2nc(Cc3ccccc3)c(-c3cccc4ccccc34)c2n1,0.73% (inactive),8.65
O=CN1Cc2ccccc2-c2ccccc2C1,6.8% (inactive),3.25
O=C(CNC(=S)NC(=O)c1ccc(F)cc1)c1ccccc1,-64% (inactive),-21.1
O=C(c1ccccc1Oc1ccc(C(F)(F)F)cc1[N+](=O)[O-])N1CCOCC1,-15.4% (inactive),-2.04
CN1CCN(C(=O)c2ccccc2NC(=O)Nc2ccccc2)CC1,15.9% (inactive),1.65
COc1cccc(/C=C(\C#N)c2ccccc2)c1OC(C)C,22.8% (inactive),-2.34
COc1ccc(C2/C(=C(\O)c3ccc(C)cc3)C(=O)C(=O)N2c2ncc(S(=O)(=O)c3ccc([N+](=O)[O-])cc3)s2)cc1 (stereo unspecified),-0.505% (inactive),-2.23
Cc1cc(NC(=O)CC2C(=O)N(c3ccccc3)C(=S)N2CCc2ccc(F)cc2)no1 (stereo unspecified),13.3% (inactive),9.96
Cc1ccc(NNC(=O)C(c2ccccc2)c2ccccc2)cc1,7.31% (inactive),10
Cc1ccc(CN2CC(C(=O)O)CC2=O)cc1 (stereo unspecified),14.2% (inactive),-5.3
Cc1ccccc1NC(=O)NNc1ccc(F)cc1,15.9% (inactive),1.32
CCOC(=O)c1sc(NC(=O)COc2ccc(Cl)cc2Cl)cc1C,19.1% (inactive),13.9
CCOc1ccc2nc(SCC(=O)Nc3ccc4c(c3)OCO4)[nH]c2c1,4.79% (inactive),2.6
Cn1cc(C2CC(=O)N(c3c(Cl)cccc3Cl)C2=O)c2ccccc21 (stereo unspecified),-0.44% (inactive),3.05

Structure (SMILES),inhibition (concentration not given here),inhibition [1] [%]
CC12CCC(C(=O)NCc3ccc4c(c3)OCO4)(c3nc4ccccc4nc31)C2(C)C (stereo unspecified),3.2% (inactive),0.26
O=[N+]([O-])c1cccc(N2CCOCC2)c1,17.3% (inactive),4.88
OC(COCc1ccc(Cl)cc1)CN1CCN(c2cccc(Cl)c2)CC1 (stereo unspecified),37.3% (inactive),11.7
COc1ccc(C(=O)CSc2nc(=O)cc(N)n2-c2ccc(C)cc2)cc1OC,-12% (inactive),-11.4
O=C(CS(=O)(=O)Cc1ccccc1)N1CCN(Cc2ccc3c(c2)OCO3)CC1,12.5% (inactive),2.65
CN(CCc1ccccn1)S(=O)(=O)c1ccccc1,4.78% (inactive),-3.86
COc1ccc(C(=O)ON2C(=O)CCC2=O)cc1I,4.65% (inactive),-0.225
Cc1cc(NC(=O)c2ccccc2Cl)c(OC(=O)c2ccccc2Cl)cc1C,-5.73% (inactive),-9.05
O=C(Oc1ccccn1)C1COc2ccccc2O1 (stereo unspecified),-4.64% (inactive),-1.04
Cn1nnc2cc(NC(=O)NCc3ccco3)ccc21,9.79% (inactive),6.21
COc1cc(N2C(=O)c3cccc4c([N+](=O)[O-])ccc(c34)C2=O)ccc1-n1nc(C)cc1C,3.2% (inactive),-0.9
CC(=O)Nc1sc(/C(C#N)=C/c2ccc(N(C)C)cc2)nc1-c1ccc(C)cc1,2.79% (inactive),-2.29
O=[N+]([O-])c1ccccc1OCCCNCc1ccco1,11% (inactive),4.43
CC(C)(C)SCCNC(=S)Nc1ccccc1,32.6% (inactive),4.53
COC(=O)C1=C(C)N=C2SCCC(=O)N2C1/C=C/c1ccccc1 (stereo unspecified),-20.3% (inactive),-9.41
CCSc1ncc(Cl)c(C(=O)Nc2c(C)n(C)n(-c3ccccc3)c2=O)n1,-0.94% (inactive),-0.4
CC(=O)N(Cc1cc2ccc(C)cc2[nH]c1=O)c1ccc(C)cc1C,-16.5% (inactive),-2.06
O=C(O)CCCCN1Cc2ccccc2C1,2.35% (inactive),7.06
